From PubChem BioAssay
Rows were chosen to be rich in hits. Some 21% of all compounds tested hit in one or more screens of this group.
Pf growth 96h – Primary qHTS for delayed death inhibitors of the malarial parasite plastid, 96 hour incubation. P. falciparum luciferase reporter growth, 96 h. Potency, µM (top dose mostly 28.7 µM), usual class: inhibitors. hit rate 6.9% among 320,000
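Infected RBCs, 2% Hct / 0.05% parasitemia final; luciferase-reporter P. falciparum; cpd 96 h, 37 C, 5% CO2; luciferase detection reagent; luminescence.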
Shiga inhibitor – A qHTS for Small Molecule Inhibitors of Shiga Toxin. inhibition, % at 38.7 µM. hit rate 9.2% among 290,000. Vero cells, Shiga toxin protein synthesis inhibition reporter; in the data active means inhibition mostly above about 28%, no sharp cut-off; inactive means mostly below about 43%
Pf growth 48h – Primary qHTS for delayed death inhibitors of the malarial parasite plastid, 48 hour incubation; P. falciparum luciferase growth in erythrocytes, 48 h; Potency, µM (highest dose often 28.7 µM), most hits filed as inhibitors; hit rate 5.9% among 310,000
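Luminescence readout; reporter = integrated firefly luciferase in P. falciparum. RBC culture at 2% hematocrit, 0.1% parasitemia final, 37 C/5% CO2; decreased signal taken as growth inhibition.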
AMA1-RON2 inh – qHTS for Inhibitors of AMA1-RON; Towards Development of Antimalarial Drug Lead: Primary Screen | Plasmodium falciparum AMA1 (3D7) - RON2 peptide interaction | AlphaScreen AMA1-biotinylated RON2 peptide binding | Potency, µM (doses to about 58.2 µM), usual class: inhibitors | hit rate 0.2% among 360,000 | AID 720542, 2013; further: nearly all actives have a fitted effect of over 45% in size
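AMA1 (3D7) with his tag at 25 nM final met compounds first, then biotinylated RON2 peptide at 25 nM; detection used donor plus acceptor beads, 10 µg/mL apiece, read by AlphaScreen after 30 min at room temperature.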
HCV inh – qHTS Assay for Inhibitors of Hepatitis C Virus (HCV); Huh7.5.1 HCVcc-Cre infection, luciferase reporter, 44 h; Potency, µM (top dose mostly 41.8 µM), actives largely listed as inhibitors; hit rate 3.4% among 340,000
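Cells (1,000/well) were plated 4 h before compound, then infected with HCVcc-Cre virus (~0.5 moi). After 44 h further culture, infection was read as luciferase luminescence following a 15 min substrate incubation at room temperature.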
CHX counter – Cycloheximide Counterscreen for Small Molecule Inhibitors of Shiga Toxin; max response, %; AID 2314, 2010; cell reporter, cycloheximide protein synthesis inhibition counterscreen; hit rate 12% among 300,000; in the data active means max response mostly above about 13%, no sharp cut-off; inactive means mostly below about 14%; further: read at 38.3 µM for the half of the compounds with a filed dose
A number is an active result; n = inactive; u = inconclusive; x = not tested or not shown; + = active, no number; ! = repeats disagree; [ ] = dose if it differs, or a comment. Unless noted, the call rests on the fitted dose curve; in most records, active means well fitted curve in the direction sought with a large enough effect; inconclusive means small, poorly fitted or top-dose-only effect, or another doubt; inactive means no such curve, though single readings can be large; an effect the other way counts as inactive or inconclusive.

SMILES | Pf growth 96h | Shiga inhibitor | Pf growth 48h | AMA1-RON2 inh | HCV inh | CHX counter
Cc1cc(C)nc(NC(=O)c2ccc(COc3ccccc3Cl)cc2)c1 | 9.3µM | n | n | n | u | n
Cc1ccc(OCCn2c(=O)n(C)c3ccccc32)cc1 | n | 104.5 | n | n | 11.2µM | 42.3
O=C(Nc1nnc(SCC(=O)N2CCCC2)s1)C1CC(=O)N(c2ccc(F)cc2)C1 (stereo unspecified) | 11.7µM | n | n | n | n | n
Cc1cccn2c(=O)c3c(nc12)N1CCc2ccccc2C1C1(C3)C(=O)NC(=O)N(C)C1=O (stereo unspecified) | x | n | 13µM | n | n | n
C[n+]1ccccc1/C=C/c1ccccc1Cl | u | n | 1.5µM | n | u | n
O=C(CSc1ccc(-c2ccco2)nn1)c1cccc([N+](=O)[O-])c1 | 13µM | n | u | n | n | n
N#Cc1ccc(Cn2ccnc2C(=O)Nc2ccccc2)cc1 | n | n | n | n | n | n
COc1ccc(/C(C)=N/NC(=S)NCCc2ccccc2)c(O)c1 | u | n | 0.415µM | n | u | n
CCc1ccc(C(C(=O)NC2CCCC2)N(Cc2cccnc2)C(=O)c2csnn2)cc1 (stereo unspecified) | u | n | u | n | n | n
CCCCNC(=O)C(CC)Sc1nc2sc(C(=O)OC)c(C)c2c(=O)n1N (stereo unspecified) | n | n | u | n | u | n
CCN(CC)CCNC(=O)c1ccc(NC(=O)c2ccc(-n3cncn3)c([N+](=O)[O-])c2)cc1 | x | x | x | n | x | x
CCN=C1S/C(=C\c2cn(CC)c3ccccc23)C(=O)N1CC | u | n | u | u | u | n
Cc1nn(-c2ccccc2)c(Cl)c1/C=N\NC(=O)c1cncc(Br)c1 | n | n | n | n | n | n
CSc1ncccc1C(=O)Nc1ccncc1 | u | n | n | n | n | n
Nc1nc(-c2ccc(Cl)cc2)nn1C(=O)c1cccnc1 | n | 31.2 | n | n | n | 24.9
Brc1c(-c2ccccc2)nc2n1Cc1ccccc1-2 | n | 141 | n | u | u | 52
O=C(COC(=O)c1ccccc1Br)NCc1ccccc1 | n | n | n | n[11.6 µM] | n | 24
c1ccc2c(c1)[nH]c1nc(SCCN3CCOCC3)nnc12 | u | n | u | n | u | 13.4
O=C(Nc1ccc2oc(-c3ccccc3F)nc2c1)c1cncc(Br)c1 | x | 41.7 | 8.28µM | n | u | 25.3
COc1ccc2cc(C(=O)N/N=C/c3sc4ccccc4c3O)ccc2c1 | n | 111.4 | u | n | u | 51.5
COc1cccc(N2CCN(c3ncnc4c3[nH]c3ccc(F)cc34)CC2C)c1 (stereo unspecified) | n | n | u | n | 1.6µM | n
COc1cc(/C=C/C(=O)NCc2ccccn2)cc(OC)c1OC | n | n | n | n | n | n
COc1cccc(NC(=O)c2sc(NC(=O)c3ccncc3)nc2C)c1 | n | n | n | n | n | n
COC(=O)c1cccc(-n2nnnc2SCC(=O)Nc2nc3c(s2)CCCC3)c1 | u | n | n | n | n | n
C/C=C1\COC(C(=O)NCc2cccc(OC)c2OC)(C(F)(F)F)C=C1C=C(C)C (stereo unspecified) | x | n | x | x | x | n
SMILES | Pf growth 96h | Shiga inhibitor | Pf growth 48h | AMA1-RON2 inh | HCV inh | CHX counter
Cc1ccc2cc(CCNC(=O)c3ccco3)c(=O)[nH]c2c1C | n | + | n | n | n | 61
COc1cc(OC)c(C(=O)COc2ncnc3ccccc23)c(OC)c1 | n | n | n | n | n | n
CC(C)n1c(=O)c2ccccc2n1Cc1cn(-c2ccc(Cl)cc2)nn1 | x | x | x | n | x | x
O=C(NCCc1ccccc1)c1cnc2sccn2c1=O | n | 92.9 | n | n | n | 43.2
COc1ccc(-n2nc(C(=O)NCC(=O)Nc3cc(OC)c(OC)c(OC)c3)c3ccccc3c2=O)cc1OC | u | n | u | n | n | n
CO/N=C(/C(=O)N[C@@H]1C(=O)N2C(C(=O)O)=C(CSc3nc(C)c(CC(=O)O)s3)CS[C@H]12)c1csc(N)n1 | n | x | n | x | x | x
CC(NS(=O)(=O)c1ccccc1Cl)C1CC2CCC1C2 (stereo unspecified) | n | n | n | n | n | n
O=C(NCCN1CCCCC1)Nc1ccc(Br)cc1 | n | n | u | n | u | n
CCc1nc2ccc(C(=O)N3CCN(C(C)=O)CC3)cn2c1N(CC)C(=O)NCCc1ccccc1 | x | x | x | n | x | x
COc1ccccc1CC(=O)NCc1ccc2c(c1)OCO2 | x | 29 | n | n | n | 16
COc1cc(CN2CCN(C(=O)c3ccc(-c4ccccc4)cc3)CC2)cc(OC)c1OC | n | 98.0 | n | u | u | 19.5
CCCNC(=O)c1nn2c(C(F)(F)F)cc(-c3ccccc3)nc2c1Br | 9.3µM | n | u | n | u | n
CCN1C[C@@H]2[C@@H]3C(=O)N(C)C(=O)[C@@H]3[C@](C)(C1=O)N2C(=O)c1ccc(F)cc1 | x | x | x | n | n | x
C=CCn1cc(C(=O)NCc2ccc3c(c2)OCO3)c(=O)c2cc(S(=O)(=O)N(CC)CC)ccc21 | u | n | 12µM | n | u | n
COc1ccc(Cl)cc1NC(=O)CC(C)c1ccccc1 (stereo unspecified) | x | n | x | n | 8.9µM | n
FC(F)(F)c1cc(-c2cccs2)nc(-n2cc(Cl)cn2)n1 | u | n | x | n | 10µM | n
Cc1sc2ncn(CC(=O)Nc3cccc(S(N)(=O)=O)c3)c(=O)c2c1-c1ccccc1 | n | n | n | n | n | n
O=C(N/N=C/c1ccccc1F)c1cccc(NC(=O)c2ccccc2Cl)c1 | n | 56.4 | n | n | n | 25.6
Cc1ccc(Cn2c(SCC(N)=O)nc3c2c(=O)n(C)c(=O)n3C)cc1 | x | n | n | n | 11µM | n
Cc1cc(NCCCOC(C)C)n2c(nc3ccccc32)c1C#N | n | x | 5.2µM | n | u | n
CC(C)S(=O)(=O)NC(=O)C1(C)CCN1C(=O)Cc1ccccc1 (stereo unspecified) | x | x | x | n | x | x
Cc1c(NS(=O)(=O)c2ccc3c(c2)Cc2ccccc2-3)c(=O)n(-c2ccccc2)n1C | n | n | n | n | n | n
C#CCn1c(C)cc(C)c(S(=O)(=O)c2ccccc2)c1=O | n | 100 | n | n | n | 26
Cc1cc(C(=O)Nc2cccc(C)c2C)c2ccccc2n1 | n | n | n | n | n | n
N/C(=N\C(=S)Nc1ccccc1)c1ccccc1 | n | 99 | n | n | u | 40
O=C(NNS(=O)(=O)c1ccccc1)c1cc2cc3ccccc3nc2s1 | n | 54 | u | n | n | n
NNC(=S)NC1CCCCC1 | u | 43 | n[5.75 µM] | n | n | 13
COc1cc(CN2CCN(c3cccc(C)c3C)CC2)cc(Br)c1O | x | n | 4.15µM | u | u | n
